ST2 inh: blocks human ST2 binding to IL-33 | Q01638 | AlphaLISA ST2-Fc/biotin-IL-33 interaction, 1 h | inhibition, % for hits at 17 µM | 78,000 compounds, 2.3% hits | AID 1259354; in the data active = inhibition above about 30%
Target sequence (Q01638 whole entry, looked up): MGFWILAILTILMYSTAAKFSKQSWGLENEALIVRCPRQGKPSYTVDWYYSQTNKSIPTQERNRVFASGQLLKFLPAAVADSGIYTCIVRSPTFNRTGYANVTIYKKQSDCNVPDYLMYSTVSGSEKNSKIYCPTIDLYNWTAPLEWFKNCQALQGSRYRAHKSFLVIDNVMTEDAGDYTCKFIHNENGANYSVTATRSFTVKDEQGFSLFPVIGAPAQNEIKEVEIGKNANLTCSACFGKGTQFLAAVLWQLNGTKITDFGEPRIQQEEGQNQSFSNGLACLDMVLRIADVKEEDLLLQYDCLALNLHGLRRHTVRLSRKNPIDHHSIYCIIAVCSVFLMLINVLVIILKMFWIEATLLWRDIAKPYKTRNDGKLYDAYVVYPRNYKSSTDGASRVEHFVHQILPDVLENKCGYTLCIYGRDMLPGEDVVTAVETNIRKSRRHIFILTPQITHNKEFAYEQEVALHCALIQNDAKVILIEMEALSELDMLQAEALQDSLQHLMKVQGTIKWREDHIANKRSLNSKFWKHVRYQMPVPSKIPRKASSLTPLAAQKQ
* = called active by the depositor; i = inactive. Only a selection was taken, and hits are over-represented in it overall.

SMILES	ST2 inh
Cc1ccc(S(=O)(=O)N2CCN(S(=O)(=O)c3ccc(C)c([N+](=O)[O-])c3)C2)cc1	i
CC(C)(C)C(=O)Nc1c(C(=O)Nc2cccc(F)c2)oc2ccccc12	i
COc1ccccc1C(=O)N1CCN=C1SCc1ccccc1C	i
COc1ccccc1CNc1ccc2c(c1)ncn2C1CCCCC1	33%*
CCOC(=O)C1C(=O)C=C(c2ccco2)CC1c1ccc(C(C)C)cc1 (configuration not stated)	i
Cc1nc2c(C(=O)NCCN(C)C)cnn2c(C)c1Cc1ccc(F)cc1	i
O=C(O)c1cccc(NC2=CC(=NS(=O)(=O)c3cccs3)c3ccccc3C2=O)c1	40%*
COCCCN1C(=O)C(O)=C(C(=O)c2cccs2)C1c1ccc(OC)c(OC)c1 (configuration not stated)	i
CC(=O)c1ccccc1-c1cccc(C(=O)NC(C)C)c1	i
COc1ccc(NC(=O)c2cc3c(=O)n4cccc(C)c4nc3n2C)c(OC)c1	i
O=[N+]([O-])c1ccc(CSc2nc3ccccc3o2)cc1	35%*
O=C(c1ccc2c(c1)C1C=CCC1C(c1ccc(Cl)cc1)N2)N1CCOCC1 (configuration not stated)	63%*
CN(C)c1nc2c(c(N(C)C)n1)CCN(C(=O)c1cccc3c1OCC3)C2	i
CCCCCn1c(N)c(C#N)c2nc3ccccc3nc21	i
COc1ccc(C2C3C(=O)N(c4ccc(C)cc4)C(=O)C3N3CCCN23)cc1 (configuration not stated)	i
CC(=O)N(CN1C(=O)CCC1=O)c1cccc(Cl)c1	i
Cc1c(Cc2ccccc2)c(NCCCO)n2c(nc3ccccc32)c1C#N	i
CCOc1ccccc1/C=C(\C#N)c1nc(-c2ccc([N+](=O)[O-])cc2)cs1	i
COc1cccc(NC(=O)c2ccccc2-c2ccccc2C(=O)O)c1	i
Cc1[nH]nc(-c2ccccc2)c1Br	i
Oc1ccc(-c2csc(Nc3ncccn3)n2)cc1O	44%*
CC(=O)N1N=C(c2ccc(F)cc2)Cn2c1nc1c2c(=O)n(C)c(=O)n1C	55%*
COc1ccc(C(=O)NC2CC(=O)N(CC(C)(C)C)C2)c(OC)c1OC (configuration not stated)	i
COC(=O)[C@@H]1Cc2ncn(C)c2CN1S(=O)(=O)c1ccc(C#N)cc1	i
Cc1ccc(-c2nc3cnccn3c2NC2CCCCC2)o1	i
SMILES	ST2 inh
O=C(CCS(=O)(=O)c1cccc2nonc12)NCCc1ccccc1	i
Cc1ccc(NC(=O)c2cnccn2)c(Br)c1	39%*
Cc1cccc(NC(=O)CN2CCN(Cc3ccccc3Cl)S2(=O)=O)c1C	i
COc1ccc(-n2c(CCN)n[nH]c2=O)cc1OC	i
CC1CCN(C(=O)Cn2c(=O)n(-c3ccc(F)cc3F)c(=O)c3sccc32)CC1	i
CC(=O)Nc1sc2c(c1C#N)CCCC2	i
CC(C)Cc1cc(C(=O)N2CCn3cccc3C2c2ccccn2)no1 (configuration not stated)	i
COc1cccc(N(C(C)=O)C2=C(NC3CCCCC3)C(=O)c3ccccc3C2=O)c1	38%*
COc1ccc(-c2ccc(/C=C3/C(=O)NN(c4ccc(C)c(Cl)c4)C3=O)o2)c([N+](=O)[O-])c1	41%*
Cc1c(C(=O)NC(C)C)oc2ccc(S(=O)(=O)N3CCOCC3)cc12	i
Cc1cc(-n2cccn2)ccc1CN1CCN(c2cc(=O)[nH]c(N)n2)CC1	40%*
CC(C)NC(=O)CSc1nc(-c2cccc(Cl)c2)nc2cc(=O)[nH]n12	96%*
CC(=O)c1ccc(N=Cc2cc(Cl)cc(Cl)c2O)cc1	i
CCOc1ccc(C2C(C#N)=C(N)Oc3n[nH]c(C)c32)cc1 (configuration not stated)	i
N#Cc1c(-c2ccc(Cl)cc2)cc(-c2cccs2)nc1SCC(N)=O	i
O=C1NN(c2ccc(Cl)c(Cl)c2)C(=O)/C1=C/c1ccc(-c2ccc3c(c2)C(=O)NC3=O)o1	i
N#C/C(=C\c1ccc(F)cc1)c1nc(C2CC2)cs1	52%*
O=c1c2ccccc2c(-c2cccs2)nn1CCc1ccccc1	35%*
Cc1ccc(NC(=O)CN2CCCN(Cc3cccc(F)c3)S2(=O)=O)c(C)c1	i
COc1ccccc1N=c1oc2c(OC)cccc2cc1C(=O)NC(C)=O	i
COc1ccc(C2=NN(S(=O)(=O)c3ccc(C)cc3)C(c3ccc(F)cc3)C2)cc1OC (configuration not stated)	i
Cc1ccccc1C(=O)Nc1ccc([N+](=O)[O-])cc1	i
CC(=O)Nc1ccc(NC(=O)Nc2ccccc2)cc1	i
COc1cccc(NC(=O)CN(C2CCCCC2)S(=O)(=O)c2ccc(OC)c(OC)c2)c1	i
CCn1c(=O)ccc2cc(OC)ccc21	31%*
SMILES	ST2 inh
Cc1ccc(Nc2cc(C)nc(Nc3ccc(NC(=O)c4ccc(C(C)(C)C)cc4)cc3)n2)cc1	i
COc1cc(SC)ccc1C(=O)Nc1ccc(S(=O)(=O)N2CCOCC2)cc1	i
CCCCOc1ccc(OC(=O)c2ccc(Br)o2)cc1	i
Clc1ccccc1-n1ncnc1-c1ccc(Br)cc1	i
O=C1C(=O)N(CCN2CCOCC2)C(c2ccc([N+](=O)[O-])cc2)C1=C(O)c1ccccc1 (configuration not stated)	i
Cc1cc(Br)c2c(c1)=C(c1sc(Nc3ccccc3Cl)nc1O)C(=O)N=2	i
C/C(=C\C(=O)NCCCC1NC(=O)C(CCCNC(=O)/C=C(\C)CCO)NC1=O)CCO (configuration not stated)	i
Cc1cc(NC(=O)CN2C(=O)S/C(=C\c3ccc(Cl)cc3)C2=O)no1	i
O=C(Nc1ccc(-c2cccc(F)c2)cc1)C1CCCN1Cc1ncc[nH]1 (configuration not stated)	i
CC(O)c1nc2ccccc2n1CCCOc1ccccc1 (configuration not stated)	i
COCCn1cc(C(=O)NCc2ccccn2)c2c3ccccc3n(C)c2c1=O	i
COc1ccc(S(=O)(=O)N2CCN(C(=O)c3cccc([N+](=O)[O-])c3)CC2)cc1	i
O=C1NC(=O)N(c2ccccc2)C(=O)C1C(c1ccccc1)c1ccccc1 (configuration not stated)	i
Cc1ccc2c(c1)C1C=CCC1C(c1ccccc1Cl)N2 (configuration not stated)	33%*
O=C1C=CC(=NS(=O)(=O)c2ccccc2)C=C1Br	31%*
COc1cc(-c2ncnn2-c2sc3c(c2C#N)CCCCC3)cc(OC)c1OC	i
CNc1nc(N2CCOC(C(F)(F)F)C2)ncc1F (configuration not stated)	i
O=C(c1cccc(F)c1)N1CCN(c2ccc(Cl)cc2)CC1	i
Nc1ccnc(N2C[C@H](O)[C@@H](N3CCN(c4ccccn4)CC3)C2)n1	i
Cc1c(C(=O)NCc2cccnc2N(C)C)n(C)c2c(C)cccc12	i
COc1ccc(Cl)cc1NS(=O)(=O)c1ccc(Br)s1	i
Cc1ccc(-c2csc(/C(C#N)=C/c3ccccc3[N+](=O)[O-])n2)c(C)c1	57%*
CCN(CC)c1ccc(C2C(C#N)=C(N)OC3=C2C(=O)CC(C)(C)C3)cc1 (configuration not stated)	i
Cc1cc(C(F)(F)F)c(C#N)c(SCC(N)=O)n1	i
COc1cccc(CNc2ccc3c(c2)ncn3C)c1OC	i
SMILES	ST2 inh
CC(=O)Nc1cc2c(cc1C(=O)c1ccc(Br)cc1)OCCO2	i
COc1cc(C(=O)NCc2c(C)noc2C)nc(OC)n1	i
N=c1c2c(-c3ccccc3)c(-c3ccccc3)n(Cc3ccco3)c2ncn1Cc1ccco1	31%*
CN(C)c1ccc(/C=C(\C#N)c2ccc([N+](=O)[O-])cc2)cc1	i
Cc1c(C(=O)NC2CCCC2)oc2ccc(S(=O)(=O)N3CCCCCC3)cc12	i
O=C(Nc1ccc(Cl)c(Cl)c1)c1cnc2n(c1=O)CCS2	32%*
